Assay outcomes as filed in PubChem.
Hits are enriched below; roughly 19% of the tested compounds scored in any of these assays.
TDP1 block – TDP1 (human) enzyme inhibition; recombinant TDP1, AlphaScreen DNA substrate cleavage; Potency, µM (titrated, usually from 130 µM), inactives show top-dose activity change, negative = inhibition, usual class: inhibitors; 350,000 compounds, 0.28% hits; AID 485290; note: nearly all actives have a fitted effect of over 40% in size
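Recombinant E. coli-expressed Tdp1 (1 nM) preincubated with compound 15 min at RT, then 5'-biotin/3'-phosphotyrosine-FITC DNA substrate (15 nM) added for 5 min. AlphaScreen beads (10 ug/ml) added, 10 min RT; tyrosine-FITC cleavage read as signal loss.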
TDP1 cell CPT – growth inhibition of DT40 Tdp1-/-;hTDP1 cells with camptothecin (screen for TDP1 inhibitors) | Potency, µM (titrated, usually from 46.2 µM), for the others: top-dose activity change, negative = growth inhibition, most hits filed as inhibitors | 420,000 compounds, 12% hits | chicken DT40 Tdp1-/-;hTDP1 cells + 20 nM CPT, ATP luminescence, 48 h | AID 686979; note: nearly all actives have a fitted effect of over 55% in size
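Chicken DT40 Tdp1-/- cells complemented with human TDP1, 400 cells/well, exposed to compounds plus 20 nM camptothecin for at least 48 h at 37 C; viability read as ATP content by CellTiter-Glo luminescence.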
DT40 TDP1 no CPT – qHTS for Inhibitors of human tyrosyl-DNA phosphodiesterase 1 (TDP1): qHTS in cells in absence of CPT | AID 686978, 2013 | 420,000 compounds, 15% hits | DT40 Tdp1-/- hTDP1 cells, no CPT, ATP luminescence, 48 h | Potency, µM (series often up to 46.2 µM), for the others: at the top dose activity change, negative = growth inhibition, most hits filed as inhibitors; note: nearly all actives have a fitted effect of over 55% in size
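Compound effects on proliferation are scored in DT40 Tdp1-/-;hTDP1 cells in the absence of CPT. ATP levels (CellTiter-Glo luminescence) are recorded after a ≥48 hr, 37 °C incubation.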
RORgamma inh – blocks mouse ROR gamma transcriptional activity. P51450. Potency, µM (highest dose often 53.6 µM), for inactives: top-dose activity change, negative = inhibition, hits mostly inhibitors. Drosophila S2 Gal4-RORgamma UAS-luciferase reporter, 20 h. 310,000 compounds, 5.4% hits; note: nearly all actives have a fitted effect of over 60% in size
Target sequence (P51450 whole entry, looked up, the tested form may be a part): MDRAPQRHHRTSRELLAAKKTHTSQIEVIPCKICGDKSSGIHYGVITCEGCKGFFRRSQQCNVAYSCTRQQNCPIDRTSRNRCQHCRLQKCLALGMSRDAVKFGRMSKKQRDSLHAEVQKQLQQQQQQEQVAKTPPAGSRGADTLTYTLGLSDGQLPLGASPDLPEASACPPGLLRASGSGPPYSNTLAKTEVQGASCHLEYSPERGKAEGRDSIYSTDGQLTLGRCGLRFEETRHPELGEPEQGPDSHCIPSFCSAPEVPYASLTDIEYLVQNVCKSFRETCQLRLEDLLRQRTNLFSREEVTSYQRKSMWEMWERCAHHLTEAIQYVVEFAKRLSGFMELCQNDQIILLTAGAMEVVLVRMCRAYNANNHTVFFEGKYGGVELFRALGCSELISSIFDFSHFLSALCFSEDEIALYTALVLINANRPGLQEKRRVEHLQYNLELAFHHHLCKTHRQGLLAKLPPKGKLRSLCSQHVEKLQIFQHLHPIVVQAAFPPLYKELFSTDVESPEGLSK
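Read-out: Photinus luciferase luminescence; inhibitors lower reporter signal. Insect Schneider cells with Gal4-ROR gamma fusion under metallothionein promoter, UAS reporter; 700 uM final copper sulfate induction, 20 hr, ambient temperature.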
VP16 counter – inhibits Gal4-VP16 luciferase reporter, ROR gamma counter-screen. Potency, µM (top dose mostly 53.6 µM), without a hit: at the top dose activity, negative = inhibition, hits mostly inhibitors. 310,000 compounds, 3.5% hits. Drosophila S2 Gal4-VP16 UAS-luciferase, luminescence, 20 h;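 note: Gal4-VP16 expression switched on by copper sulfate through the metallothionein promoter; nearly all actives have a fitted effect of over 50% in size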
* = called active by the depositor; ? = inconclusive; · = no result shown; [ ] = another dose, or the depositor's remark. Calls come from the whole dose curve; as a rule, active = well fitted curve in the direction sought with a large enough effect; inconclusive = small, poorly fitted or top-dose-only effect, or another doubt; inactive = no such curve, though single readings can be large; an effect the other way counts as inactive or inconclusive. % is set by controls: 0 for no effect and ±100 for the full control effect; potency is the fitted concentration of half-maximal effect.

SMILES	TDP1 block	TDP1 cell CPT	DT40 TDP1 no CPT	RORgamma inh	VP16 counter
CCOc1ccc(N(CC(=O)Nc2ccccc2OC)S(=O)(=O)c2ccccc2)cc1	4%	1.2µM*	1.2µM*	24%	0%
CN(C)c1ccc(/C=N/NC(=O)C2CC2c2ccccc2)cc1 (stereo not drawn)	0%	-27%	-26%	0%	2%
COC(=O)C1=CN(C)C=C(C(=O)OC)C1c1ccsc1	2%	-3%	-14%	-32%	7%
COc1ccc(C2=NC(C)(C)N(CC(=O)Nc3cc(OC)cc(OC)c3)C2=O)cc1	8%	-4%	-13%	·	·
CCN(CC)Cc1ccc(Nc2ccnc3cc(Cl)ccc23)cc1O	3%	7.3µM*	6.5µM*	13%	-7%
CC(C)(C)OC(=O)N1CCC(c2c(C(=O)N3CCc4ccccc4C3)cnn2-c2ccc(Cl)cc2)CC1	5%	?	?	·	·
COC(=O)c1c(NS(=O)(=O)c2ccc(C)cc2)sc2c1CCC(C)C2 (stereo not drawn)	-5%	-13%	-10%	?	23%
CC(=O)c1c(C)[nH]c(C(=O)NC(C)c2ccccc2)c1C (stereo not drawn)	-2%	?	16µM*	6%	-4%
O=C(CCCc1ccccc1)Nc1ccnn1C1CCN(Cc2ccccc2F)CC1	3%	23µM*	21µM*	3%	3%
Cc1cccc(NC(=O)CSc2nnc(CNC(=O)c3ccc(S(=O)(=O)N(C)C)cc3)n2-c2cccc(C)c2)c1	-6%	16µM*	?	?	-3%
Cc1ccc(Oc2ccc(S(=O)(=O)N3CCOCC3)cc2C(N)=O)c(-n2nc3ccccc3n2)c1	6%	3.7µM*	4.1µM*	-11%	-13%
O=C1N[C@@H](Cc2ccccc2)COC(=O)[C@@H](Cc2ccc(F)cc2)CC/C=C/C[C@H]1CC(=O)N(CCO)Cc1ccccc1	2%	?	6.5µM*	·	·
CC(C)(C)c1ccc(S(=O)(=O)NCc2ccc(C(=O)N3CCOCC3)cc2)cc1	4%	?	?	19%	7%
CC(=O)Nc1c(C(=O)O)ccc(C)c1OCc1ccccc1	·	-21%	4%	·	·
CCOC(=O)Cc1cc(=O)n2[nH]cc(-c3cccc(Br)c3)c2n1	8%	?	23µM*	13µM*	?
COc1ccc(-c2cc(C)no2)cc1S(=O)(=O)NCCc1ccco1	3%	-24%	12%	17%	-7%
O=C(Nc1ccc(F)cc1)c1oc2ccccc2c1NC(=O)C1CCCCC1	-4%	?	29µM*	·	·
COc1ccc([C@H]2CC(=O)C=C(c3ccc(F)cc3OCc3ccccc3)C2)cc1OC	2%	?	21µM*	·	·
Cc1nnc(SCC(=O)N2CCN(Cc3ccccc3)CC2)s1	-1%	0%	?	5%[0.365 µM]	·
COc1ccc(C(C[N+](=O)[O-])c2c(C)cc3ccccn23)cc1 (stereo not drawn)	6%	10µM*	18µM*	?	-7%
Clc1ccc(-n2ncc3c(NC4CCCC4)ncnc32)cc1	3%	16µM*	16µM*	·	·
CN(C)c1ccc(/C=C/c2nc(-c3ccccc3O)n(-c3ccccc3)n2)cc1	6%	16µM*	?	·	·
COc1ccc(S(=O)(=O)N2CCC3CC2c2c(-c4ccc(C(F)(F)F)cc4)cccc23)cc1 (stereo not drawn)	·	4.6µM*	5.2µM*	·	·
O=Cc1ccc(I)cc1	·	1.6µM*	4µM*	·	·
CC(=O)Nc1ccc(Sc2ncccc2C(=O)Nc2ccc(F)cc2)cn1	3%	9.2µM*	7.3µM*	44%	-24%
S=C(NCc1ccccn1)Nc1ccc(Cl)c(Cl)c1	3%	16µM*	?	2.5µM*	5µM*
